# Bioassay records: PubChem BioAssay, several laboratories
# In the library only some 3.3% were active in any assay of this set; here they are far more common.
# MITF TRPM1 HTS: activators of MITF-driven TRPM1 promoter activity in SK-MEL-5 cells | SK-MEL-5 TRPM1-promoter luciferase, 24 h; % of positive control, neutral wells = 0 | activation, % at 12.5 µM | actives 0.75% (n = 300,000);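 active means mean activation of at least 80% with every replicate also reaching 80%; inconclusive means mean reaches 80% but some replicate falls short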;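 further: 0% = neutral control wells and 100% = parthenolide positive control wells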
# Statin myotox sup: suppression of simvastatin myotoxicity; C2C12 myotubes + simvastatin, ATP luminescence, 48 h; scaled: DMSO 0, geranylgeraniol control 100; rescue of ATP level, % at 7.49 µM; actives 0.78% (n = 330,000); AID 602340;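 active means mean ATP rescue above about 67%, or every replicate alone reaching that limit, limit read from the data, passing the limit was not always enough; inconclusive means no clear call, values can overlap the other calls; inactive means mean under the limit and some replicate under it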;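 further: myotubes were challenged with 10 µM simvastatin during compound exposure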
# esBAF inh: SWI/SNF esBAF complex inhibition; reporter increase, % at 12.5 µM; actives 2% (n = 350,000); mouse ES cells, Bmi1-luciferase knock-in reporter, 24 h; 100% = twice the neutral-well signal; in the data active means activation above about 40%; inconclusive means no clear call, values can overlap the other calls;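 further: 0% = median of the plate's neutral control wells and 100% = double that signal; a rise in the Bmi1 reporter signal indicates esBAF inhibition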
# Wnt act: activators of Wnt/beta-catenin signaling; actives 1.2% (n = 300,000); Wnt/beta-catenin reporter cell assay, activator, plate reader; AID 743398; activation, % at 9.35 µM; in the data active means activation above about 30%, passing the limit was not always enough; inconclusive means no clear call, values can overlap the other calls;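 further: 0% = neutral control wells and 100% = positive control wells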
# FXN GAA850 act: frataxin GAA850 promoter activation; actives 0.56% (n = 360,000); AID 540364; activation, % at 6 µM; HEK293 lucGAA850 FXN promoter luciferase reporter, 24 h; percent of 10 µM SAHA response;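 active means activation above the average of all compounds screened plus 3 SD, cutoff fixed separately per campaign, cut at about 7.5% in these data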;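 further: 0% = DMSO wells and 100% = 10 µM SAHA wells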
# Active calls of the source: *; ? = inconclusive; · = no result given.
SMILES,MITF TRPM1 HTS,Statin myotox sup,esBAF inh,Wnt act,FXN GAA850 act
CNC(=O)CC(=O)Nc1ccccc1C(=O)O,-9.0,104.9*,-3.7,·,-1.5
C[C@@H]1CCCCO[C@@H](CN(C)CC2CCCCC2)[C@@H](C)CN([C@H](C)CO)C(=O)c2cc(NS(=O)(=O)c3ccc(F)cc3)ccc2O1,·,96.3*,5.4,·,·
Cc1nc2ccc(NC(=S)NCc3ccccc3)cc2nc1C,53.8,-1.3,41.3*,-1.7,5.3
O=C1C[C@@H](c2ccc(O)cc2)Oc2cc(O)cc(O)c21,21.5,-1.3,15.8,5.6,-0.1
COC(=O)CSc1nc(C2CC2)cc(C(F)(F)F)c1C#N,7.9,99.0*,-4.7,-5.9,1.7
C[C@@H]1CN([C@@H](C)CO)C(=O)c2cc(/C=C/c3ccccc3)cnc2O[C@H]1CN(C)C(=O)C1CC1,·,29.2,·,·,·
C/C(=N\NC(=O)c1ccccc1O)C1C(=O)c2ccccc2C1=O,13.3,-16.9,80.5*,·,2.1
COC(=O)c1cc(-c2ccc(OC)cc2)n[nH]1,91.4*,3.1,?,-1.7,3.4
CCCn1c(=O)[nH]c(=O)c2c(C(F)(F)F)cc(-c3ccc(C)cc3)nc21,10.3,·,·,-1.2,0.6
COC(=O)c1ccccc1NC(=O)c1c(O)c2c([nH]c1=O)CCCC2,3.5,-0.9,0.0,4.1,1.7
O=C(O)CN1C(=O)/C(=C\c2ccc(OC(=O)c3ccco3)cc2)SC1=S,-1.5,·,·,33.5*,-1.3
COc1ccc(-c2csc(NC(C)=O)n2)cc1OC,·,0.2,29.4,6.2,1.1
O=C(NCCCn1ccnc1)c1sc2cc([N+](=O)[O-])ccc2c1Cl,·,-19.6,62.5*,5.8,1.9
c1csc(Cc2nc3ccccc3[nH]2)c1,26.6,19.7,70.8*,17.8,3.0
c1ccc(-c2noc(-c3ccc4c(c3)OCO4)n2)cc1,3.1,·,·,12.4,5.5
CCOC(=O)c1csc(Nc2nc3ccc(F)cc3s2)n1,-14.2,·,·,38.7*,5.0
O=C(CSCCO)Nc1cccc2ccccc12,-20.8,9.9,0.6,·,-2.3
CO[C@H]1CN(C)C(=O)c2cc(NC(=O)c3nc4ccccc4s3)ccc2OC[C@@H](C)N(Cc2cccnc2)C[C@H]1C,·,7.2,18.0,·,·
CCn1c(SCc2cccc(C)c2)nnc1-c1ccccc1,14.9,-4.0,11.4,·,1.6
S=C(N/N=C/c1ccc(Cl)cc1)N1CCOCC1,41.8,-5.7,8.0,·,6.5
COc1ccc(S(=O)(=O)N2CCN(C(=O)c3c(C)nn(-c4ccccc4)c3C)CC2)cc1,2.1,-3.3,-7.1,-3.4,-0.8
C[C@@H]1CN([C@H](C)CO)S(=O)(=O)c2ccc(C#CCN(C)C)cc2O[C@H]1CN(C)C(=O)C1CC1,·,9.4,0.0,·,·
O=C(NCCN1CCCCC1)[C@H]1N[C@H]2c3ccc(-c4ccncc4)c(=O)n3C[C@H]2[C@@H]1CO,·,-10.7,-5.6,·,·
CC(=O)N=C(N)Sc1nc2ccccc2[nH]1,·,·,68.5*,60.9*,5.5
N#C[C@@H]1N[C@@H](CO)[C@H]1c1ccc(C#Cc2ccc(F)cc2)cc1,·,26.9,10.3,·,·
SMILES,MITF TRPM1 HTS,Statin myotox sup,esBAF inh,Wnt act,FXN GAA850 act
C[C@@H]1CCCCO[C@H](CN(C)Cc2ccccc2)[C@H](C)CN([C@@H](C)CO)C(=O)c2cc(NC(=O)C3CCCCC3)ccc2O1,·,·,-2.4,·,·
COC(=O)C(C)N1C(=O)S/C(=C\c2cc(C)n(-c3ccccn3)c2C)C1=O (stereo not given),40.2,-17.5,-48.3,·,1.7
COc1ccc(S(=O)(=O)N2CCN(C(=O)c3cccs3)CC2)cc1,-2.6,1.9,-5.2,·,2.1
COC(=O)c1cn[nH]c1NC(=S)Nc1ccccc1C,?,-7.3,67.1*,9.9,3.5
CCSc1nnc(NC(=O)COc2ccccc2[N+](=O)[O-])s1,21.7,0.2,48.6*,4.8,3.7
O=C(COc1ccc2ccccc2c1)NNC(=O)c1ccccc1,1.9,0.5,-2.5,0.0,0.1
COc1cc2cc(CN(CCc3ccccc3C)C(=S)NCCCN3CCOCC3)c(=O)[nH]c2cc1OC,9.7,·,·,50.3*,-6.1
O=C(Nc1ccc(-c2nc3ccccc3o2)cc1)c1cccnc1,31.9,-89.6,50.1*,42.0*,1.4
CCCC(O)C#Cc1cnc2c(c1)C(=O)N([C@H](C)CO)C[C@H](C)[C@H](CN(C)C(=O)NC(C)C)O2 (stereo not given in full),·,-7.2,-5.0,·,·
N/C(=N\OC(=O)c1ccco1)c1ccccc1,94.8*,3.3,?,35.6*,3.9
